# Laboratory results as given in PubChem BioAssay (Tox21).
# Values joined by “and” are separate entries in the source; they are usually repeats but may differ in a detail not shown here. Equal values may be shown once. Results filed as inconclusive are left out. Where a call stands in place of a potency, no number is given. Some structures have more than one record in an assay (separate samples or runs), and their calls can disagree. Active and inactive are the calls of the source. Unless noted, calls follow the shape of the dose curve; as a rule, active = well fitted curve in the direction sought with a large enough effect in the repeat runs; inconclusive = weak or mixed curves; inactive = no such curve, though single readings can be large; an effect the other way counts as inactive or inconclusive.
# Key:
# [1] = qHTS assay to identify small molecule agonists of the RXR signaling pathway - cell viability counter screen (AID 1159529); also: nearly all actives have a fitted effect of over 50% in size; also: potency is read from the fitted curve at half-maximal effect
# Outline: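 Counter screen: CellTiter-Glo luminescence. Cells: RXR-alpha-UAS-bla HEK 293T. Medium: 2% charcoal-stripped FBS. Treatment: 16 h, 37 C. Reagent incubation: 30 min, RT.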
# [2] = qHTS assay to identify small molecule antagonists of the retinoid acid receptor (RAR) signaling pathway - cell viability counter screen (AID 1159551); also: nearly all actives have a fitted effect of over 35% in size; also: potency is read from the fitted curve at half-maximal effect
# Outline: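 Cytotoxicity counter screen in C3RL4 cells: 6 h compound exposure with 1 uM retinol (final), viability from cellular ATP by luminescence.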
# [3] = qHTS assay to identify small molecule antagonists of the retinoic acid receptor (RAR) signaling pathway (AID 1159552; also: nearly all actives have a fitted effect of over 50% in size; also: potency is read from the fitted curve at half-maximal effect)
# Outline: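 Antagonism of retinol-induced RARE reporter activity was measured in C3RL4 cells. Exposure to compounds and 1 uM final retinol lasted 6 hr at 37 C, with luminescence as endpoint.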
# [4] = qHTS assay to identify small molecule agonists of the retinoic acid receptor (RAR) signaling pathway (AID 1159553)
# Outline: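 Agonist activity was scored in C3RL4 cells bearing a retinoic acid response element luciferase construct. Cells were treated with compounds for 6 hr at 37 C, and luciferase signal was measured as luminescence.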
# [5] = qHTS assay to identify small molecule antagonists of the estrogen related receptor (ERR) signaling pathway from Tox21 library - cell viability counter screen (AID 1224834); also: nearly all actives have a fitted effect of over 30% in size; also: potency is read from the fitted curve at half-maximal effect
# Outline: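 Cytotoxicity of test substances is gauged in the same ERR cells used for the antagonist screen, after 17.5 h of compound treatment at 37 C, by CellTiter-Fluor fluorescence measured after 30 min.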
# [6] = target: Luciferin 4-monooxygenase (Photinus pyralis) (UniProt P08659); assay: qHTS assay to identify small molecule inhibitors of firefly luciferase (AID 1224835); also: nearly all actives have a fitted effect of over 25% in size; also: potency is read from the fitted curve at half-maximal effect
# Sequence of Luciferin 4-monooxygenase (Photinus pyralis) (P08659 whole entry, looked up): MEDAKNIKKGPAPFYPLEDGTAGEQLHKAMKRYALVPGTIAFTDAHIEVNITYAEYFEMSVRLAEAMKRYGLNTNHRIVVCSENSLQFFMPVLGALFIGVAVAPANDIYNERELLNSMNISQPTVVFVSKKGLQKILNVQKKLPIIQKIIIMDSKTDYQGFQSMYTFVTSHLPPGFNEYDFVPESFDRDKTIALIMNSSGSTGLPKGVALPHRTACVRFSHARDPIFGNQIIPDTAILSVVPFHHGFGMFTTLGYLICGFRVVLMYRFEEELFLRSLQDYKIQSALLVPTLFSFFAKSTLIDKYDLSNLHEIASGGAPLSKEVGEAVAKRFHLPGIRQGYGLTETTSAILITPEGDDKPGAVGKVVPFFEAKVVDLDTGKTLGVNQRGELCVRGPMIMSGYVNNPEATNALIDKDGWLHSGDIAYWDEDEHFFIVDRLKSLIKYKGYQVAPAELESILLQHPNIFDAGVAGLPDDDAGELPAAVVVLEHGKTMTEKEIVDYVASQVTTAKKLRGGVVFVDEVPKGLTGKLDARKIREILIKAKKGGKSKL
# Outline: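 Quantitative HTS format; KM concentrations of both substrates. Purified P. pyralis FLuc activity quantified from luminescence images.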
# [7] = qHTS assay to identify small molecule agonists of the constitutive androstane receptor (CAR) signaling pathway - cell viability counter screen (AID 1224836); also: series mostly up to about 92 µM; nearly all actives have a fitted effect of over 45% in size
# Outline: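 Double-stable HepG2 hepatoma cells (hCAR plus CYP2B6-2.2kb) are treated for 23 h at 37 C with test compounds in 15-point concentration series. PK11195 at 0.75 uM final is co-added. Cell viability is quantified by CellTiter-Fluor.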
# [8] = qHTS assay to identify small molecule antagonists of the constitutive androstane receptor (CAR) signaling pathway - cell viability counter screen (AID 1224837); also: series mostly up to about 92 µM; nearly all actives have a fitted effect of over 45% in size
# Outline: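 Multiplexed cytotoxicity read-out for the CAR antagonist screen: double-stable HepG2-CYP2B6-hCAR cells co-treated with 50 nM CITCO (final) and compound over 15 concentrations, incubated 23 hr, then assessed by CellTiter-Fluor fluorescence.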
# [9] = target: Nuclear receptor subfamily 1 group I member 3 (Homo sapiens) (UniProt Q14994); assay: qHTS assay to identify small molecule antagonists of the constitutive androstane receptor (CAR) signaling pathway (AID 1224838); also: nearly all actives have a fitted effect of over 40% in size; also: potency is read from the fitted curve at half-maximal effect
# Sequence of Nuclear receptor subfamily 1 group I member 3 (Homo sapiens) (Q14994 whole entry, looked up): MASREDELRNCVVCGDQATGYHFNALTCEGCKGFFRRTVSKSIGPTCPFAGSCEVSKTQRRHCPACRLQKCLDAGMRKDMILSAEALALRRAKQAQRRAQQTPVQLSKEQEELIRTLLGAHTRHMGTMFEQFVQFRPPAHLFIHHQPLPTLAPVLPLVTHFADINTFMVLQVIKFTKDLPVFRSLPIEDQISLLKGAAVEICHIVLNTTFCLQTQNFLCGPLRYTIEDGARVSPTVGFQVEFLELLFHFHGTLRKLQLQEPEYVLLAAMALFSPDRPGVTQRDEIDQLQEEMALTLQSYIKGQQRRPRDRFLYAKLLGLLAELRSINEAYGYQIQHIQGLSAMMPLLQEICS
# Outline: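 Compounds were titrated across 15 concentrations onto HepG2 cells double-stably expressing hCAR and a CYP2B6-2.2kb reporter, together with 50 nM CITCO (final). After 24 h at 37 C, luciferase activity was measured by luminescence.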
# [10] = target: Nuclear receptor subfamily 1 group I member 3 (Homo sapiens) (UniProt Q14994); assay: qHTS assay to identify small molecule agonists of the constitutive androstane receptor (CAR) signaling pathway (AID 1224839); also: nearly all actives have a fitted effect of over 15% in size; also: potency is read from the fitted curve at half-maximal effect
# Outline: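 Readout: firefly luciferase luminescence via ONE-Glo. System: HepG2 double-stable for hCAR and CYP2B6-2.2kb. Conditions: 15-point compound titration, PK11195 at 0.75 uM final, 24 h incubation.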
# [11] = qHTS assay to identify small molecule antagonists of the estrogen related receptor signaling pathway with the pleiotropic PPARgamma coactivator (PGC) from Tox21 10K library - cell viability counter screen (AID 1224840; active = well fitted cell-killing curve with a large enough effect in the repeat runs, not every such curve was filed as active; also: nearly all actives have a fitted effect of over 40% in size; also: potency is read from the fitted curve at half-maximal effect)
# Outline: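 Step one, plate 2,000 PGC/ERR cells per well; step two, incubate 6 h at 37 C/5% CO2; step three, pin-transfer compounds; step four, incubate 17.5 h; step five, add CellTiter-Fluor and read fluorescence after 30 min.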
# [12] = target: Thyrotropin receptor (Homo sapiens) (UniProt P16473); assay: qHTS assay to identify small molecule agonists of the thyroid stimulating hormone receptor (TSHR) signaling pathway (AID 1224843; calls by dose curve; also: nearly all actives have a fitted effect of over 45% in size)
# Sequence of Thyrotropin receptor (Homo sapiens) (P16473 whole entry, looked up): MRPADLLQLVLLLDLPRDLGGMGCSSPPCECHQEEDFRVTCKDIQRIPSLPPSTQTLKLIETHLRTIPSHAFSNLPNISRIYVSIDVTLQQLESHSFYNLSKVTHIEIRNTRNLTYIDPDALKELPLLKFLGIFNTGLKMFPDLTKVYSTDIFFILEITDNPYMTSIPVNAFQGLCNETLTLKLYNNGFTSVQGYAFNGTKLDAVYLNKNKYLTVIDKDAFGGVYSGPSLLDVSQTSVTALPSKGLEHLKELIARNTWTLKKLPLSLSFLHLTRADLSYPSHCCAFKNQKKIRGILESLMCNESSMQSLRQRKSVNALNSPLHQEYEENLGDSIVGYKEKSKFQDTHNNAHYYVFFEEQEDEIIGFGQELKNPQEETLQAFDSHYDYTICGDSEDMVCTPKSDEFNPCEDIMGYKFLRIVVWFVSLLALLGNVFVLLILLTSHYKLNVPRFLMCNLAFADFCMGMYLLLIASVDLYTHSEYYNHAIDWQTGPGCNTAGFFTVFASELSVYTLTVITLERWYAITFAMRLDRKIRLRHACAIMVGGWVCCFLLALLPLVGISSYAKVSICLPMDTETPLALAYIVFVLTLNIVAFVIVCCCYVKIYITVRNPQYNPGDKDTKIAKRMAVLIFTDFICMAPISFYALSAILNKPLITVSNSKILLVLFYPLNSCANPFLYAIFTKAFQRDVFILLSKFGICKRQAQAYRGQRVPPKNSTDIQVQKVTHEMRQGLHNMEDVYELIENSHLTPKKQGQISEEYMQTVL
# Outline: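 Cell line HEK293 with TSHR; density 800/well. Exposure 30 min RT. Readout HTRF cAMP (cAMP-d2/anti-cAMP-cryptate), 1 h RT before reading.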
# [13] = qHTS assay to identify small molecule antagonists of the estrogen related receptor signaling pathway with the pleiotropic PPARgamma coactivator (PGC) from Tox21 10K library (AID 1224841; call rule not given here; also: actives are mostly falling curves and most rising ones were filed inactive; nearly all actives have a fitted effect of over 50% in size; also: potency is read from the fitted curve at half-maximal effect)
# Outline: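 Antagonism in this quantitative HTS is taken from loss of luciferase signal in PGC/ERR cells. Cells (2,000/well) are treated with compounds in DMSO after a 6 h settling period and read by One-Glo luminescence after 18 h.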
# [14] = qHTS assay to identify small molecule agonists of the estrogen related receptor signaling pathway with the pleiotropic PPARgamma coactivator (PGC) from Tox21 10K library (AID 1224842); also: nearly all actives have a fitted effect of over 15% in size
# Outline: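 PGC/ERR reporter cells (NTP line) were seeded 2,000 per well, rested 6 h at 37 C/5% CO2, then pin-dosed with compounds in DMSO for 18 h at 37 C; luciferase read by One-Glo luminescence after 30 min at room temperature.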
# [15] = qHTS assay to identify small molecule antagonists of the estrogen related receptor (ERR) signaling pathway - cell viability counter screen (AID 1224818);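 also: series mostly up to about 46 µM; viability measured after 17.5 h of compound exposure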
# Outline: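 Cells carrying the ERR pathway reporter were seeded and incubated for 6 hours before compound addition. After a 17.5-hour exposure at 37 C, live-cell protease activity was measured by CellTiter-Fluor fluorescence following 30 minutes of incubation.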
# [16] = qHTS assay to identify small molecule antagonists of the estrogen related receptor signaling pathway with the pleiotropic PPARgamma coactivator (PGC) cell viability counter screen (AID 1224822;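 also: series mostly up to about 46 µM; viability read after 17.5 h compound exposure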)
# Outline: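 Seed PGC/ERR cells (2,000/well); incubate 6 h at 37 C/5% CO2; pin-transfer compounds in DMSO; incubate 17.5 h at 37 C; add CellTiter-Fluor; after 30 min read fluorescence.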
# [17] = qHTS assay to identify small molecule antagonists of the estrogen related receptor (ERR) signaling pathway (AID 1224819;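 also: luminescence from an ERR-driven luciferase reporter measured with One-Glo reagent; series mostly up to about 46 µM; nearly all actives have a fitted effect of over 50% in size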)
# Outline: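 Compounds dissolved in DMSO were pin-transferred onto ERR cells that had been plated 6 h earlier, and cells were then incubated 18 h at 37 C; signal was luciferase luminescence via One-Glo.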
# [18] = qHTS assay to identify small molecule agonists of the estrogen related receptor (ERR) signaling pathway (AID 1224820)
# Outline: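 Cells: ERR line from NTP, 2,000/well. Pre-incubation 6 h, 37 C/5% CO2. Compound (DMSO) pin transfer, 18 h 37 C. One-Glo, 30 min RT, luminescence.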
# [19] = test system: estrogen-related receptor alpha (ERRalpha) with PGC-1alpha coactivator, human; assay: qHTS assay to identify small molecule antagonists of the estrogen related receptor signaling pathway with the pleiotropic PPARgamma coactivator (PGC) (AID 1224821; calls by dose curve)
# Outline: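 Luminescent read-out (One-Glo, 30 min at room temperature) following 18 h treatment of PGC/ERR cells at 37 C with compounds delivered in DMSO. Cells had settled 6 h at 37 C/5% CO2 before dosing.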
# [20] = qHTS assay to identify small molecule agonists of the estrogen related receptor signaling pathway with the pleiotropic PPARgamma coactivator (PGC) (AID 1224823)
# Outline: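 Steps: plate PGC/ERR cells at 2,000 cells/well; incubate 6 h, 37 C/5% CO2; pin-transfer compounds (DMSO); incubate 18 h, 37 C; add One-Glo; 30 min RT; read luminescence.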
Compound,Potency [1],Potency [2],Potency [3],Potency [4],Potency [5],Potency [6],Potency [7],Potency [8],Potency [9],Potency [10],Potency [11],Potency [12],Potency [13],Potency [14],Potency [15],Potency [16],Potency [17],outcome [18],Potency [19],outcome [20]
Cc1ccnc2c1NC(=O)c1cccnc1N2C1CC1,inactive,inactive,inactive,inactive,inactive,inactive,inactive,inactive,inactive,inactive,inactive,inactive,–,–,–,–,–,–,–,–
Cc1cccc([N+](=O)[O-])c1C(=O)O,inactive,inactive,inactive,inactive,inactive,inactive,inactive,inactive,inactive,inactive,inactive,inactive,inactive,inactive,–,–,–,–,–,–
NCCCCCC(=O)O,inactive,inactive,inactive,inactive,inactive,inactive,inactive,inactive,–,–,inactive,inactive,–,–,inactive,inactive,–,–,–,–
CO[Si](OC)(OC)c1ccccc1,inactive,inactive,inactive,inactive,inactive,inactive,inactive,inactive,inactive,inactive,inactive,inactive,inactive,inactive,–,–,–,–,–,–
COc1nc(C)nc(Cl)c1NC1=NCCN1,inactive,inactive,inactive,inactive,inactive,inactive,inactive,inactive,–,–,inactive,inactive,–,–,inactive,inactive,–,–,–,–
NC(N)=Nc1nc(CSCC/C(N)=N/S(N)(=O)=O)cs1,inactive,inactive,inactive,inactive,inactive,inactive,inactive,inactive,–,–,inactive,–,inactive,inactive,inactive,inactive,inactive,inactive,inactive,inactive
CCc1cc(C(C)(C)C)c(O)c(C(C)(C)C)c1,inactive,inactive,inactive,inactive,inactive,inactive,inactive,inactive,inactive,inactive and 12.2 µM (active),inactive,–,–,–,–,–,–,–,–,–
Cc1cc(OCCOCC[N+](C)(C)Cc2ccccc2)ccc1C(C)(C)CC(C)(C)C,10.9 µM (active) and 4.77 µM (active),60.8 µM (active) and 29.8 µM (active),48.3 µM (active) and 29.8 µM (active),–,54.2 µM (active) and 16.8 µM (active),inactive,–,–,inactive,inactive,48.3 µM (active),–,30.5 µM (active) and 7.5 µM (active),inactive,–,–,–,–,–,–
O=C(O[C@@H]1Cc2c(O)cc(O)cc2O[C@@H]1c1cc(O)c(O)c(O)c1)c1cc(O)c(O)c(O)c1,inactive,inactive,inactive,inactive,48.7 µM (active) and 52.5 µM (active),25.3 µM (active) and 38.5 µM (active),–,–,inactive,–,–,–,–,–,–,–,–,–,–,–
CCC(CO)(CO)COCC(CC)(CO)CO,inactive,inactive,inactive,inactive,inactive,inactive,–,inactive,inactive,inactive,inactive,inactive,inactive,inactive,–,–,–,–,–,–
C[N+]1([O-])CCOCC1,inactive,inactive,inactive,inactive,inactive,inactive,–,inactive,inactive,inactive,inactive,–,inactive,inactive,–,–,–,–,–,–
CC(C)CCCCCCc1ccc(O)cc1,5.59 µM (active) and 38.9 µM (active),78.3 µM (active),27.3 µM (active),inactive,7.83 µM (active) and 48.6 µM (active),36.2 µM (active) and inactive,–,–,1.11 µM (active),–,48.6 µM (active),–,–,–,–,–,–,–,–,–
CNCCC(Oc1ccc(C(F)(F)F)cc1)c1ccccc1 (configuration not stated),27.2 µM (active) and 23.9 µM (active),inactive,53.8 µM (active),–,60.3 µM (active),–,–,–,29.8 µM (active),–,67.7 µM (active) and 29.8 µM (active),inactive,–,–,inactive,–,–,–,–,–
Cc1ccc(-c2cc(C(F)(F)F)nn2-c2ccc(S(N)(=O)=O)cc2)cc1,48.8 µM (active) and 21.9 µM (active),60.9 µM (active) and inactive,43.1 µM (active) and 27.3 µM (active) and 29.8 µM (active),–,48.4 µM (active) and 61.1 µM (active),inactive,–,–,–,–,54.3 µM (active) and 54.5 µM (active) and inactive,–,60.9 µM (active) and inactive,inactive,inactive,inactive,–,inactive,inactive,inactive
C=CS(=O)(=O)O,inactive,inactive,inactive,inactive,inactive,inactive,–,inactive,inactive,inactive,inactive,–,inactive,inactive,–,–,–,–,–,–
CC(=O)CC(=O)Nc1ccc2[nH]c(=O)[nH]c2c1,inactive,inactive,inactive,inactive,inactive,inactive,–,inactive,inactive,inactive,inactive,inactive,inactive,inactive,–,–,–,–,–,–
O=C(O)c1cccc(C(=O)O)c1,inactive,inactive,inactive,inactive,inactive,inactive,inactive,inactive,–,–,inactive,inactive,–,–,–,–,–,–,–,–
OCCOCCN1CCN(C(c2ccccc2)c2ccc(Cl)cc2)CC1 (configuration not stated),21.6 µM (active),inactive,60.3 µM (active) and inactive,inactive,30.2 µM (active),inactive and 27.5 µM (active),–,–,inactive,–,47.9 µM (active) and inactive,inactive,–,–,–,–,–,–,–,–
